Compound activity deposited in PubChem by National Center for Advancing Translational Sciences (NCATS).
BAZ2B block = qHTS Assay for Inhibitors of BAZ2B. Potency, µM (top dose mostly 114 µM), for inactives: at the highest dose activity change, negative = inhibition, usual class: inhibitors. AlphaScreen BAZ2B-H3K14Ac peptide displacement. 360,000 tested, 4.4% active; further: potency means the concentration at half of the fitted maximal effect; on the % scale 0 is the no-effect control and ±100 the full control effect; nearly all actives have a fitted effect of over 60% in size
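AlphaScreen luminescence quantifies BAZ2B engagement of H3K14Ac peptide; the protein and biotinylated peptide are both at 50 nM final, buffer PBS pH 7.4 with 0.01% Tween-20, all steps at room temperature.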
L3MBTL1 inh = qHTS Assay for the Inhibitors of L3MBTL1. Lethal(3)malignant brain tumor-like protein 1 (Homo sapiens), Q9Y468. AlphaScreen L3MBTL1–H3K9me1 peptide binding. Potency, µM (top dose mostly 57.1 µM), inactives show at the highest dose activity, negative = inhibition, actives largely listed as inhibitors. 230,000 tested, 0.66% active. AID 485360, 2010; further: potency means the concentration at half of the fitted maximal effect; on the % scale 0 is the no-effect control and ±100 the full control effect; nearly all actives have a fitted effect of over 60% in size
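First, the protein-peptide complex forms for 30 min at room temperature (L3MBTL1 50 nM, biotinylated H3K9me1 peptide 75 nM). Next, compounds are pin-transferred and incubated 30 min. Finally, AlphaScreen beads are added and read after 30 min.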
HP1b chromo inh = HTS for Inhibitors of HP1-beta Chromodomain Interactions with Methylated Histone Tails; Chromobox protein homolog 1 (Homo sapiens), P83916; AlphaScreen HP1-beta / biotin-H3K9me3 peptide binding; Potency, µM (series often up to 114 µM), for inactives: top-dose activity change, negative = inhibition, usual class: inhibitors; 390,000 tested, 0.56% active; further: potency means the concentration at half of the fitted maximal effect; nearly all actives have a fitted effect of over 70% in size
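HP1-beta protein (50 nM final) preincubated 30 min at room temperature with biotinylated H3(1-18)K9me3 peptide (50 nM) in PBS pH 7.4, 0.01% Tween-20, then compound added for 30 min. AlphaScreen streptavidin donor/nickel chelate acceptor beads (10 ug/mL final), 30 min dark, luminescence read.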
G9a block = qHTS Assay for Inhibitors of Histone Lysine Methyltransferase G9a; Histone-lysine N-methyltransferase EHMT2 (Homo sapiens), Q96KQ7; G9a H3K9 monomethylation, AlphaScreen, 2 h; Potency, µM (series often up to 102 µM), without a hit: at the highest dose activity, negative = inhibition, most hits filed as inhibitors; 350,000 tested, 8.8% active; further: potency means the concentration at half of the fitted maximal effect; on the % scale 0 is the no-effect control and ±100 the full control effect; nearly all actives have a fitted effect of over 75% in size
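Chemiluminescent proximity detection of H3K9 monomethylation, read after 10 min bead incubation in the dark. Reaction: 20 nM G9a, 500 nM biotin-H3K9 peptide, 20 uM SAM cofactor, 2 h, room temperature, following 15 min enzyme-compound preincubation.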
PI5P4Ka inh = qHTS for Inhibitors of phosphatidylinositol 5-phosphate 4-kinase (PI5P4K); Phosphatidylinositol 5-phosphate 4-kinase type-2 alpha (Homo sapiens), P48426; AID 652105, 2013; PI5P4Kalpha enzyme, ADP-Glo luminescence, 60 min; hits give low values; max response, %; 330,000 tested, 1.2% active; active means max response of -50% or lower; inconclusive means between -30% and -50%; inactive means -30% or higher; further: value at the top dose of about 77 µM; on the % scale 0 is the no-effect control and ±100 the full control effect
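Human PI5P4Kalpha with substrate in 0.038 M HEPES pH 7.4, 0.28 mM EGTA, 0.1% CHAPS, 5% DMSO; reaction started with 5 microM ATP (final), 60 min at room temperature. ADP formed read by ADP-Glo luminescence.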
JMJD2A Tudor = qHTS Assay for Inhibitors of JMJD2A-Tudor Domain; Lysine-specific demethylase 4A (Homo sapiens), O75164; AlphaScreen JMJD2A-Tudor / H3K4me3 peptide binding; 390,000 tested, 4.4% active; Potency, µM (series often up to 114 µM), for the others: top-dose activity change, negative = inhibition, usual class: inhibitors; further: potency means the concentration at half of the fitted maximal effect; on the % scale 0 is the no-effect control and ±100 the full control effect; nearly all actives have a fitted effect of over 50% in size
Numbers without * were called inactive; ? = inconclusive; . = no result given; ! = not active in a repeat; [ ] = remark or other dose. Only some compounds are listed: those with a hit (about 11% of all), similar ones and a draw of the others. Unless noted, the call rests on the fitted dose curve; in most records, active means well fitted inhibition curve with a large enough effect; inconclusive means small, poorly fitted or top-dose-only effect; inactive means no such curve, though single readings can be large or run the other way.

SMILES	BAZ2B block	L3MBTL1 inh	HP1b chromo inh	G9a block	PI5P4Ka inh	JMJD2A Tudor
O=[N+]([O-])c1ccc(Cl)c(CN2CCC(O)CC2)c1	56µM*	-6%	45µM*	7.9µM*	0	10µM*
COc1ccc(S(=O)(=O)N2CCC(C(=O)Nc3ccc(Oc4ccccc4)cc3)CC2)cc1OC	-1%	.	28%	3%[59 µM]	.	-3%
COc1ccc2cc(CCNC(=O)c3ccc(Br)o3)c(=O)[nH]c2c1	6%	-4%	13%	50µM*	0	-27%
CCN(CC)CCCn1c2c(c(SCC(=O)Nc3cccc4ccccc34)nc1=O)CCC2	12%	-2%	13%	40µM*	7	-17%
Cc1[nH]ccc(=O)c1OCc1ccccc1	-1%	-2%	18%	14%[59 µM]	-1	-17%
Cc1cc(O)c2c(c1)C(=O)[C@@]13Oc4c5c(c(O)c6c(O)cc(C)cc46)C(=O)C[C@H](O)[C@H]5[C@@H]1[C@@H](O)CC(=O)C3=C2O	.	.	-20%	.	?	16µM*
CC(C)OCC1CC(CC(=O)Nc2ccc([N+](=O)[O-])cc2)C(=O)O1 (configuration not stated)	6%	11%	36%	7%[0.501 µM]	-5	-4%
O=[N+]([O-])c1ccc(-c2n(-c3ccccn3)c3ccccc3[n+]2-c2ccccn2)cc1	?	.	3%	50µM*	2	?
COc1ccc(Br)cc1/C=N/Nc1cccc(C(=O)O)c1	-27%	-10%	5%	10µM*	-3	-26%
O=C(O)C(S)C(S)C(=O)O (configuration not stated)	.	.	?	.	-55*	50µM*
CN1CCN(CC(=O)c2cc(C(C)(C)C)c(O)c(C(C)(C)C)c2)CC1	-31%	7%	42%	32µM*	-12	?
CCOC(=O)CCc1c(C)c2cc3c(c(C)c2oc1=O)OCN(CCc1ccccc1OC)C3	-15%	.	47%	-6%[59 µM]	.	-19%
CCOC(=O)c1c(C)[nH]c(O)c1C=Nc1ccc(C(F)(F)F)cc1	-9%	-7%	-8%	45µM*	-8	?
O=C(c1cnccn1)N1CCC2(CCCN(Cc3nccs3)C2)CC1	.	.	.	-3%[12.7 µM]	.	.
O=C1COc2ccc(-c3cc(-c4ccc(Cl)cc4)c4c(n3)-c3ccccc3OC4)cc2N1	-18%	.	38%	-7%[59 µM]	.	-5%
CC(=O)N1CCN(CC(O)COc2ccc(Br)cc2)CC1 (configuration not stated)	56µM*	6%	?	8.9µM*	-1	18µM*
CCOc1ccc(C(=O)Nc2ncn[nH]2)cc1	50µM*	-11%	32%	-7%	-2	-18%
CCOC(=O)c1c(NC(=O)CSc2ncnc3ccccc23)sc(C)c1C	8%	-1%	4%	-8%[59 µM]	1	-11%
CCCC1CC(=O)OC1(C)C(=O)CSc1n[nH]c(-c2ccccc2)n1 (configuration not stated)	-27%	.	.	11µM*	.	.
CCOC(=O)c1ccc2c(c1)N(CC(=O)Nc1ccc(C)cc1C)C(=O)c1ccccc1S2	-11%	.	23%[57 µM]	-2%[59 µM]	.	-9%
COc1ccc(-c2nn3c(-c4ccc(F)cc4)nnc3s2)cc1	-14%	-5%	-5%	45µM*	-1	-8%[57.1 µM]
Cc1cc2c(s1)c1cnn(Cc3ccc(Br)cc3)c(=O)c1n2C	.	.	.	.	.	-33%
COC(=O)c1sc2cc(C(F)(F)F)cnc2c1-c1cccnc1	12%	1%	3%	16%[59 µM]	.	-9%
CN(C)CCCN(C(=O)c1ccc(C(=O)c2ccccc2)cc1)c1nc2ccc(F)cc2s1	?	.	44%	?	2	-2%
COc1ccc(-c2nc3sc(CCNC(=O)Cc4ccc(F)cc4)c(C)n3n2)cc1	-1%	.	38%	-13%[59 µM]	.	-12%
SMILES	BAZ2B block	L3MBTL1 inh	HP1b chromo inh	G9a block	PI5P4Ka inh	JMJD2A Tudor
O=C(Cn1cc(CNC(=O)c2ccccc2)nn1)Nc1cc(C(F)(F)F)ccc1Cl	.	.	.	.	.	-20%
COc1ccc(-c2nc(C(=O)Nc3cccc(C(C)=O)c3)nn2-c2ccccc2Cl)cc1	-9%	.	30%	-44%[59 µM]	.	?
COc1ccc(-n2ncc(C(=O)N3CCc4ccccc4C3)c2C2CCN(C(=O)OC(C)(C)C)CC2)cc1	-1%[57.1 µM]	.	-3%	?	.	-24%
CCn1nc(C)cc1-c1nnc(SCC(=O)Nc2ccccc2)n1CCCOC	1%	.	23%	.	0	3%
Cn1cc(C=O)c2ccccc21	-21%	-11%	36%	13%	0	0%
CC(/C=C1\SC(=S)N(NC(=O)c2ccc(O)cc2)C1=O)=C\c1ccccc1	32µM*	?	?	?	-11	?
O=C(O)CN1C(=O)/C(=C/c2ccsc2)SC1=S	79µM*	6%	23%	32µM*	-14	-12%
COc1ccc(OC)c(CCNC(=O)Cn2nc(C)n3c(cc4sccc43)c2=O)c1	-2%	.	12%	12%[59 µM]	.	-8%
CCOc1ccc(NC(=O)c2c3c(nc4ccccc24)CCC3)cc1	-5%	?	20%	?	2	-9%
CCNC(=S)NNC(=O)c1ccccn1	3.2µM*	3.5µM*	37%	-11%	-2	25µM*
Cc1ccc(C2(c3ccccc3)NC(=O)N(CC(=O)NC3CCCCC3)C2=O)cc1C (configuration not stated)	-3%	1%	17%	14µM*	2	-17%
O=C(O)[C@H]1CCC(=O)N1Cc1ccco1	11%	-11%	25%	?	0	-8%
COc1ccc(CN(Cc2ccccc2)C(=O)C2CC2)cc1COc1ccc(NC(C)=O)cc1	.	.	10%	.	.	?
COC(=O)/C=C1/SC(=NC(=O)c2cccc([N+](=O)[O-])c2)NC1=O	?	.	43%	20µM*	-6	-10%
Clc1ccc(C2=NNC(=NCc3ccccc3)SC2)cc1	?	-9%	-3%	-45%	?	?
O=c1[nH]c(/C=C/c2ccccc2Cl)c([N+](=O)[O-])c(=O)[nH]1	-17%	3%	-20%	22%	-69*	-6%
CCC(C)(C)n1nnnc1C(C(C)C)N1CCN(C(=O)c2ccco2)CC1 (configuration not stated)	-11%	.	17%	-8%	4	-3%
